Hits are enriched below; roughly 2.3% of the tested compounds scored in any of these assays.
CHRM1 antagonist: blocks human M1 muscarinic receptor; CHO-K1 hM1, Fluo-8 calcium fluorescence, ACh EC80 antagonist; 1.3% of 360,000 active; P11229; inhibition, % at 3 µM;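 active means percent inhibition above its own plate's cutoff, namely the mean of that plate's compound wells plus 3 SD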;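 further: peak over basal fluorescence ratio during 140 s after agonist addition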
Target sequence (P11229 whole entry, looked up): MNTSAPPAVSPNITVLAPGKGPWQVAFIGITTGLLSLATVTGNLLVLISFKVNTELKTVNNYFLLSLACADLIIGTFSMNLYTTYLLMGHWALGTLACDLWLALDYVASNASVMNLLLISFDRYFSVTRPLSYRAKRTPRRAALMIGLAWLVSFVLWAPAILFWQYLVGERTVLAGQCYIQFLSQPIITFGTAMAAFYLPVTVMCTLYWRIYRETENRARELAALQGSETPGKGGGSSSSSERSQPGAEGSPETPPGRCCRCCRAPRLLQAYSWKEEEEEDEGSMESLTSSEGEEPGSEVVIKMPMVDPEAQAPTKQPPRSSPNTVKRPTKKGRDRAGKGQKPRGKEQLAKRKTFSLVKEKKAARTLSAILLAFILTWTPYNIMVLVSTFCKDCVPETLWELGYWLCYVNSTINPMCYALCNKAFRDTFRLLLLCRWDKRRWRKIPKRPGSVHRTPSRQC
CHRM1 PAM: potentiates human M1 receptor response to acetylcholine; P11229; CHO-K1 hM1, Fluo-8 calcium fluorescence, ACh EC20; 0% = ACh EC20, 100% = maximal ACh; activation, % at 3 µM; 0.088% of 360,000 active; in the data active means activation above about 19%, passing the limit was not always enough
M1 PAM parental: M1 PAM counterscreen hit in parental CHO-K1 cells; AID 602247; 0.02% of 360,000 active; ATP EC20, Fluo-8 calcium fluorescence; 0% at ATP EC20, 100% at ATP max; activation, % at 3 µM;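 active means activation above the run cutoff, the mean activation of all test compounds plus 3 SD, cut at about 40% in these data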;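 further: peak over basal fluorescence ratio in a 140 s read after ATP addition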
M1 ag: activates human CHRM1 receptor; 0.33% of 360,000 active; CHO-K1 hM1, Fluo-8 calcium fluorescence, agonist mode; 0% DMSO, 100% acetylcholine EC100; activation, % at 3 µM; P11229;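 active means activation above the run's mean compound activation plus 3 SD, cut at about 16% in these data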;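 further: peak over basal fluorescence ratio within a 140 s kinetic read after compound addition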
CHO-K1 Ca antag: nonselective inhibitor or artifact in parental CHO-K1 cells; ATP-induced calcium, Fluo-8 fluorescence; 0.6% of 360,000 active; inhibition, % at 3 µM; AID 602250;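 active means inhibition above a per-plate cutoff, the plate's mean sample inhibition plus 3 SD, cut at about 24% in these data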
M1 ag parental: M1 agonist counterscreen hit in parental CHO-K1 cells; Fluo-8 calcium fluorescence; scaled to maximal ATP response, vehicle zero; activation, % at 3 µM; 0.48% of 360,000 active; AID 602248; in the data active means activation above about 15%;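 further: untransfected CHO-K1 host cells lacking M1 receptor as counterscreen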
Large screens that a line does not name were inactive.

COc1ccc(N(CCC#N)S(=O)(=O)c2cccc3nsnc23)cc1	CHRM1 antagonist 24.7
CN(C)S(=O)(=O)N1CCC(Oc2cccc(C(=O)NC3CCCCC3)c2)CC1	none
O=C(NC1CCCCC1)C(c1ccncc1)N(C(=O)c1csnn1)c1ccc(F)cc1 (stereo not drawn)	none
CC(O)CN(C)CC/C=C1/c2ccccc2CSc2ccccc21 (stereo not drawn)	CHRM1 antagonist 63
CCc1nn(CC(=O)NCCCN2CCN(CC)CC2)c(=O)c2cc3occc3n12	CHRM1 PAM 24.0
COc1c(Cl)cnn(-c2ccc(Cl)c(Cl)c2)c1=O	M1 ag parental 16.8
COc1ccc(N2CCN(C(=O)C(Cc3ccccc3)NC(=O)c3ccccc3)CC2)cc1 (stereo not drawn)	none
CCOC(=O)Cc1ccc(Nc2nc3cc(-c4ccccc4C)sc3c(=O)n2C)cc1	none
COCCNC(=S)N(CCCO)Cc1cc2cc3c(cc2[nH]c1=O)OCCO3	CHO-K1 Ca antag 26
COc1ccc(-c2cc(NC=O)c3ncc(-c4cccc(C(=O)NCCN(C)C)c4)n3c2)c(OC)c1	CHRM1 antagonist 85
CCCCCSc1nnc(N)s1	CHRM1 PAM 26.7
Cc1cc(C)c(CN2CCN(CCCn3ccc(NC(=O)OCc4ccccc4)nc3=O)CC2)c(C)c1	CHRM1 antagonist 42
O=C(c1ccc2c(=O)n3c(nc2c1)CCCCC3)N1CCN(c2cccc(Cl)c2)CC1	CHRM1 antagonist 32
O=C(NC(=S)NNC(=O)c1ccco1)c1ccc(Br)cc1	M1 ag 25, M1 ag parental 18
COc1cccc(CNC(=O)C2CCN(S(=O)(=O)c3ccc4c(c3)CC(C)N4C(C)=O)CC2)c1 (stereo not drawn)	none
O=C(CCNC(=O)c1ccc(Cl)cc1)Nc1ccc(S(=O)(=O)N2CCCCC2)cc1	none
CCC(=Cc1ccccc1OC)c1ccncc1	none
O=C1CCCc2[nH]nc(-c3cccnc3)c21	CHO-K1 Ca antag 26.0
COc1ccc(C(=O)c2cn[nH]c2-c2cc(C)ccc2O)cc1	none
CC1(C(=O)Nc2cccc(C#N)c2)CCN1C(=O)Cc1ccc(-c2ccccc2)cc1 (stereo not drawn)	CHRM1 antagonist 42.3, CHO-K1 Ca antag 27.7
COc1ccc(NS(=O)(=O)c2ccc(N3CCOCC3)c(N)c2)cc1	CHRM1 antagonist 31
COc1ccccc1Nc1nc2cc(C)ccc2cc1C#N	M1 ag parental 16
CCCNCCC(c1ccco1)c1ccccc1OC (stereo not drawn)	CHRM1 antagonist 41
Cn1c(=O)n(C)c2cc([N+](=O)[O-])c(N3CCN(S(=O)(=O)c4ccc5ccccc5c4)CC3)cc21	none
Cc1c(CCOC(=O)c2cc([N+](=O)[O-])cc([N+](=O)[O-])c2)sc[n+]1CC(=O)c1ccc(Br)cc1	CHRM1 antagonist 80
COC(=O)c1ccc(CN2CCCC(C(=O)c3cc(F)ccc3OC)C2)cc1 (stereo not drawn)	none
O=C(NCCCN1CCOCC1)/C(=C/c1cccs1)NC(=O)c1ccccc1	none
CCOC(=O)C1(Cc2cccc(Cl)c2)CCCN(C(=O)c2cc(C(C)C)nn2C)C1 (stereo not drawn)	none
CN(CC/C=C1/c2ccccc2CSc2ccccc21)CCCO	CHRM1 antagonist 89
O=C(Nc1ccccc1Cl)C1CCCN(S(=O)(=O)c2ccc(-n3cnnn3)cc2)C1 (stereo not drawn)	none
CCc1nn(CC(=O)NCCCN(C)C2CCCCC2)c(=O)c2cc3occc3n12	none
COC(=O)c1ccc(COC(=O)[C@@H]2CC(O)CN2S(=O)(=O)c2ccccc2[N+](=O)[O-])cc1 (stereo partly drawn)	none
O=C(CNC(=O)c1nc[nH]c1C(=O)NCc1ccccc1)OCc1ccccc1	CHRM1 antagonist 37.7
COc1ccc(CNC(=O)C2CCCN(c3ncnc4c3nc3n4CCCCC3)C2)cc1 (stereo not drawn)	none
Cc1ccc(S(=O)(=O)N2CCC(N3CCN(C)CC3)CC2)cc1Cl	CHRM1 antagonist 42
CC1CN(C2CCCCC2)C(=S)N(c2ccccc2)C1=O (stereo not drawn)	none
CC(C)OCCCn1c(SCC(=O)N2CCCC2=O)nc2ccccc2c1=O	M1 ag parental 15
COc1cccc(NC(=O)CN(C)C(C)C(=O)N2CCCC2)c1 (stereo not drawn)	none
COc1ccc(-n2cc(-c3ccccc3)c3c(NCCCN4CCOCC4)ncnc32)cc1	none
COc1ccc(NC(=O)C2CCN(S(=O)(=O)c3ccc(OC)c(OC)c3)CC2)c(OC)c1	CHO-K1 Ca antag 26
CC(C)=CCc1c(O)cc2oc3c(CC=C(C)C)c(O)c(O)c(CC=C(C)C)c3c(=O)c2c1O	CHO-K1 Ca antag 25
CCCc1nc2oc3c(Cl)ncnc3c2c2c1CCCC2	CHRM1 antagonist 52
COc1ccccc1NC(=O)c1cc(OC)c(OC)cc1[N+](=O)[O-]	M1 ag parental 16
CCCCN(CCCC)CCNC(=O)CN1C(=O)CSc2ccc(S(=O)(=O)N3CCOCC3)cc21	CHRM1 antagonist 87
COc1ccc(N=C2SCC(=O)N2CCc2ccc(OC)c(OC)c2)cc1	none
CC(Sc1nnc(-c2ccccc2F)n1C)C(=O)NC1CCCCC1 (stereo not drawn)	none
NC(=O)c1c(-c2ccc(Cl)cc2Cl)csc1NC(=O)Cc1ccccc1	CHRM1 antagonist 44
CN(C)/C=N/C(=S)Nc1cc(Cl)cc(Cl)c1	M1 ag parental 18
CC(C)OC(=O)N(C)C[C@H]1OCc2cn(nn2)CCCC(=O)N([C@H](C)CO)C[C@@H]1C	none
CCOC(=O)C1CCCN(C(=S)Nc2cc(C)cc(C)c2)C1 (stereo not drawn)	CHRM1 antagonist 67.7, M1 ag 62.8
CCCCN(CC)CCCNC(=O)CN1C(=O)CSc2ccc(S(=O)(=O)N3CCOCC3)cc21	none
CCOC(OCC)c1cc2ccccc2cn1	none
O=C(CCNC(=O)c1ccccc1Cl)Nc1ccc(S(=O)(=O)N2CCOCC2)cc1	none
COc1ccc(C(=O)Cn2c(N3CCCCC3)nc3c2c(=O)n(C)c(=O)n3C)cc1OC	M1 ag parental 18
O=C(CN1C(=O)NC(c2ccccc2)(c2ccccc2)C1=O)NCc1cccs1	none
Cc1ccc(CN(C)C(=O)COC(=O)CSc2cc(C)c3ccccc3n2)cc1	none
CC(CCc1ccccn1)(CCc1ccccn1)C(=O)c1ccccc1	none
CC(=O)c1ccc(NC(=O)c2ccc(C)c(S(=O)(=O)N3CCOCC3)c2)cc1	none
CC1(c2nnnn2-c2ccc3c(c2)OCCO3)CCC(=O)N1CCc1ccc(O)cc1 (stereo not drawn)	none (no result: CHRM1 antagonist, CHRM1 PAM, M1 ag)

High-throughput results as filed in PubChem BioAssay.
